Hit rate of the full screen: of about 640,000 compounds, about 9,300 (1.5%) were called active. For the sample, actives were picked, then their nearest neighbours and some compounds at random. Values without a mark were called inactive. No stated cut-off is given here; in the data, active means inhibition above about 32%; inactive means the rest.
Experiment: TEAD-YAP interaction inhibition, primary screen, TEAD-YAP interaction inhibitor project, luminescence, HEK-TIYL cells (AID 1259422);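 further: 0% = median of test compound wells and 100% = reference inhibitor wells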
Details: TEAD-Gal4/YAP UAS-luciferase luminescence, at 9.12 µM, stronger effect = higher value

SMILES | inhibition
Nc1c(C(=O)c2ccccc2)sc2nc3c(cc12)CCCCC3 | 72.9% (active)
CC[n+]1c(/C=C/c2ccc(N(C)C)cc2)oc2ccccc21 | 1.32%
O=c1oc2cc(Cl)ccc2n1C(c1ccccc1)(c1ccccc1)c1ccccc1 | -6.71%
CC1=C(C(=O)Nc2nc3ccccc3s2)C(c2ccsc2)C2=C(CCCC2=O)N1 (centres undefined) | 12.1%
Cc1ccccc1-n1c(SCC#N)nc2c(sc(=S)n2-c2ccccc2C)c1=O | -17.8%
COCCNC(=O)c1ccc(Sc2ccc(OC)cc2)c([N+](=O)[O-])c1 | -17%
CCOC(=O)c1sc(NC(=O)c2cccc(Cl)c2)c(C(=O)OCC)c1C | -1.99%
COc1ccc(C(=O)COC(=O)COc2ccccc2C#N)c(OC)c1 | 7.04%
Fc1ccc(Nc2nc(NCc3ccccc3)c3ccccc3n2)cc1 | 42% (active)
CN1CCN(c2ccc(-c3cc(Nc4ccc(N5CCOCC5)cc4)nc(N)n3)cc2)CC1 | 64.9% (active)
O=C(Cc1ccc([N+](=O)[O-])cc1)Nc1ccccc1Cl | -21.8%
c1ccc2c(-c3nc(NC4CC4)c4ncn(-c5ccsc5)c4n3)csc2c1 | 13.5%
Cc1cc(NCCCn2ccnc2)n2nc(C)c(-c3cccs3)c2n1 | -74.5%
COCCSc1nc2c(c(=O)[nH]c(=O)n2C)n1Cc1ccccc1Cl | 2.74%
CCCCNC(=O)NNC(=O)CSc1nc2ccccc2s1 | 9.84%
COc1ccc(NC(=O)CCCc2nc(-c3ccc(OC)c(OC)c3)no2)cc1 | 1.43%
Cc1ccnc(NC(=O)Cc2ccc(Cl)cc2)n1 | 0.25%
COc1ccc(CNC(=O)CCc2c(C)nc3cc(-c4ccccc4)nn3c2C)cc1 | 2.84%
COc1ccc(C2CCN(C(=O)C3CCCO3)CC2)cc1 (centres undefined) | -7.42%
O=C(CCSc1nc(-c2ccccc2)cs1)N1CCOCC1 | -10.1%
S=C(Nc1nc2ccccc2[nH]1)Nc1nc2ccccc2[nH]1 | -3.78%
COc1ccc(-n2cc(-c3ccccc3)c3c(NCCc4ccc(S(N)(=O)=O)cc4)ncnc32)cc1 | 9.44%
Cc1cc(C)cc(NC2=C(N3CCN(C)CC3)C(=O)c3ccccc3C2=O)c1 | 14.2%
CCOC(=O)N1CCc2c(sc(NC(=O)/C=C/c3cccc([N+](=O)[O-])c3)c2C#N)C1 | 33.5% (active)

SMILES | inhibition
CC(C)(CO)Nc1ncnc(N)c1[N+](=O)[O-] | 50.6% (active)
CCOC(=O)C(=O)C(C#N)c1ccc(OC(C)C)cc1 (centres undefined) | 2.75%
CSc1cccc(NC(=O)c2ncn[nH]2)c1 | 4.68%
Cc1cccc(Oc2ccc(NC(=O)c3cc(-c4ccccc4)nc4ccc(C)cc34)cc2)c1 | -0.69%
COc1cccc(-c2nn3c(=O)c4ccccc4nc3n2N)c1 | 34.2% (active)
S=c1[nH]nc(N2CCOCC2)n1Cc1ccccc1 | 2.61%
CCN(CC)C(=O)CSc1nc2c(C)c(C)ccc2cc1C#N | 8.08%
O=C(Nc1ccccc1F)c1oc2cccnc2c1NC(=O)C1CC1 | 2.6%
CC(C)C(=O)N=C1N=C2C=CC(Cl)=CN2Cc2ccccc21 | -43.4%
CCCN(CCC)S(=O)(=O)c1ccc2[nH]c(=O)ccc2c1 | -11.6%
O=C(N/N=C/c1cc(Br)ccc1O)c1cc(Br)ccc1O | -12%
COCCNC(=O)c1ccc2c(c1)ncn2-c1ccc(C)c(Cl)c1 | -17.5%
O=[N+]([O-])c1ccc(Cl)c(S(=O)(=O)n2nnc3ccccc32)c1 | -1.22%
CCCOCc1c[nH]c(=O)[nH]c1=O | -4.81%
COc1ccc(Nc2ncnc3c2cnn3-c2ccc(OC)cc2)cc1 | -19.6%
CC(=O)N(C1=C(N2CCN(C)CC2)C(=O)c2ccccc2C1=O)c1cc(C)cc(C)c1 | 53.9% (active)
COc1ccc2nc3c(nc2c1)C(=O)c1ccccc1C3=O | -19.6%
O=C(O)C1CCCCC1C(=O)N1CCN(c2nc(-c3ccccc3Cl)c3cc(Br)ccc3n2)CC1 (centres undefined) | -2.46%
COc1ccc([N+](=O)[O-])cc1C1=N/C(=C/c2ccc(C(C)C)cc2)C(=O)O1 | 1.78%
CCOC(=O)Nc1c(C(=O)OC)[nH]c2ccc(C)cc12 | -2.73%
CNC(=O)c1cc(F)ccc1Nc1cc(Nc2ccc3nc[nH]c3c2)ncc1C(F)(F)F | -9.89%
COc1ccc(-n2ncc3c(N4CCCC(C)C4)ncnc32)cc1 (centres undefined) | 94.8% (active)
COc1ccc(/C=N/NC(=O)CN(C)c2ccccc2)cc1OC | -17.2%
O=C(O)CCC(=O)N1CCC(c2nc3ccc(Cl)cc3[nH]2)CC1 | 1.09%

SMILES | inhibition
Cc1cc(C(=O)COC(=O)C2CC2)c(C)n1-c1ccc(F)cc1 | 39% (active)
FC(F)(F)c1cccc(CNc2nc(Nc3ccc(N4CCOCC4)cc3)nc3c2ncn3-c2ccsc2)c1 | -6.95%
O=C(Cc1c(F)cccc1Cl)Nc1ccc(Cl)cn1 | -7.57%
COc1ccccc1NC(=O)Cn1ccc2ccccc2c1=O | -0.57%
COCc1ccc(-c2ccc(OC3CCN(c4ncnc5nc[nH]c45)CC3)cc2)cc1 | -7.79%
CCOc1cc2c(cc1OCC)C(c1cc(OC)ccc1OC)NCC2 (centres undefined) | 6.48%
Cc1ccc(-c2c(NCCCc3ccccc3)c(=O)c2=O)cc1 | -2.15%
C=CCn1c(=O)c(C(=O)Nc2cccc(Cl)c2)c(O)c2ccccc21 | 3.7%
Cc1ccc2nc3c(cc(C#N)c(=O)n3-c3cccc(Cl)c3)c(=O)n2c1 | -0.14%
NC(=O)C(=O)N/N=C/c1cn(-c2ccccc2)nc1-c1cccs1 | -10.6%
CCOC(=O)N1CCN(C(=O)CN2N=C(c3ccc(OC)cc3)CCC2=O)CC1 | -0.51%
CC(C)C[C@@H]1NC(=O)[C@@H]2C[C@H](NC(=O)Nc3ccccc3)CN2C1=O | 3.71%
Cc1cccc(N2CC(O)=C(c3nc4ccccc4c(=O)[nH]3)C2=N)c1C | 46.8% (active)
O=S(=O)(/C=C/c1ccccc1)N1CCN(CC(O)COCc2ccccc2)CC1 (centres undefined) | 1.15%
CC(C)n1cnc2c(NCc3nc4ccccc4[nH]3)nc(Cl)nc21 | 61.8% (active)
Cc1ccnc(NC(c2ccc3cccnc3c2O)c2c(F)cccc2Cl)c1 (centres undefined) | 34.7% (active)
O=C(NC1CCCc2ccccc21)c1ccc2nccnc2c1 (centres undefined) | -5.54%
O=C1CCCN1CCCNc1cc(-c2cccs2)ncn1 | -13.2%
Cc1ccc(F)cc1NC(=O)Cc1nn(C)c(=O)c2ccccc12 | 29.9%
Fc1ccc(Nc2nc(NCC3CCCO3)c3ccccc3n2)cc1 (centres undefined) | 42.1% (active)
CC(=O)Oc1ccc2occ(C(=O)c3cc4ccccc4o3)c2c1 | 53.6% (active)
O=C(CNC1CCCC1)NCc1ccc2c(c1)OCO2 | -2.55%
COc1ccc(OC)c(C(=O)COc2ccc(Br)cc2C#N)c1 | 52.8% (active)
CC(=O)Nc1ccc(Nc2nc(-c3ccccc3)nc3c2ncn3C(C)C)cc1 | 18%

SMILES | inhibition
COc1ccccc1N1CCN(S(=O)(=O)c2ccccc2[N+](=O)[O-])CC1 | 13%
O=C(O)CC1SC(=Nc2ccccc2)NC1=O (centres undefined) | 4.55%
CCCCCCCc1ccc(C(=O)Oc2ccc(Br)cc2)cc1 | 8.27%
CCCCC(=O)NC1(C(F)(F)F)C(=O)N(C2CCCCC2)C(C)=C1C(=O)OCC (centres undefined) | 18.5%
COc1ccc(CCNc2ncnc3nc(Nc4ccc(N5CCOCC5)cc4)[nH]c23)cc1 | 20.2%
CCn1cc(C(=O)N2CCc3c(nc(N4CCC(C)CC4)[nH]c3=O)C2)cn1 | -0.66%
CCN1CCN(c2cc(Nc3cc(OC)c(OC)c(OC)c3)c3c4c(onc24)-c2ccccc2C3=O)CC1 | 5.58%
COc1ccc(NC(=O)/C=C\c2cccc3ccccc23)c(OC)c1 | 2.51%
C#Cc1cccc(NC(=O)c2ccc(-c3ccccc3)cc2)c1 | -53.1%
CCC(OC(=O)C(CCSC)NC(=O)c1ccccc1)C(=O)Nc1ccc(S(N)(=O)=O)cc1 (centres undefined) | -0.22%
c1ccc(-c2cc(NCCCn3ccnc3)nc(-c3ccccn3)n2)nc1 | 54.3% (active)
COc1ccc(S(=O)(=O)Nc2ccc3oc(C)c(C(C)=O)c3c2)cc1 | 54.7% (active)
Cc1nc(N2CCN(c3ccccn3)CC2)c2c(C)c(C(=O)Nc3ccccc3C(F)(F)F)sc2n1 | -2.56%
Cc1ccc(NC(=O)CN2CCN(c3cccc(Cl)c3)CC2)cc1 | 5.46%
CCC(CO)Nc1ccc2ncc(-c3ccc(N4CCOCC4)cc3)n2n1 (centres undefined) | -1.73%
CC(=O)c1cccc(-c2ccc(C(=O)NCCN3CCOCC3)s2)c1 | -17.5%
CCOc1ccc(C(=O)NC(=S)Nc2ccc(N3CCCCC3)cc2)cc1 | -3.84%
Cc1ccc(-c2cc(C(=O)Nc3ccc(Br)cc3Br)c3ccccc3n2)o1 | -7.27%
CCCN1C(=O)c2ccccc2NC1c1ccc(OC)c(COc2ccc(Cl)cc2)c1 (centres undefined) | 1.41%
COC(=O)C1=C(C)NC(=O)/C1=C\c1cccc(OCc2ccccc2)c1 | -0.2%
Cc1nc(C)c(-c2csc(Nc3ccc(Br)cc3)n2)s1 | 52.5% (active)
O=C(Nc1ccc(Cl)c(Cl)c1)c1ccc(C(=O)Nc2ccc(Cl)c(Cl)c2)cc1 | -3.3%
